Screens as filed in PubChem BioAssay.
SARS PLP yeast: blocks SARS-CoV papain-like protease in a yeast assay; S. cerevisiae expressing SARS-CoV PLpro, growth rescue; Potency, µM (titrated, usually from 32.9 µM), usual class: activators; actives 0.19% (n = 330,000); calls by dose curve; also: nearly all actives have a fitted effect of over 55% in size
AmpC inh detg: inhibitors of E. coli AmpC beta-lactamase with detergent; actives 0.041% (n = 370,000); AID 485294; AmpC hydrolysis of nitrocefin, absorbance 480 nm, 0.01% Triton; P00811; Potency, µM (highest dose often 114 µM), most hits filed as inhibitors; also: nearly all actives have a fitted effect of over 25% in size
Target sequence (P00811 whole entry, looked up): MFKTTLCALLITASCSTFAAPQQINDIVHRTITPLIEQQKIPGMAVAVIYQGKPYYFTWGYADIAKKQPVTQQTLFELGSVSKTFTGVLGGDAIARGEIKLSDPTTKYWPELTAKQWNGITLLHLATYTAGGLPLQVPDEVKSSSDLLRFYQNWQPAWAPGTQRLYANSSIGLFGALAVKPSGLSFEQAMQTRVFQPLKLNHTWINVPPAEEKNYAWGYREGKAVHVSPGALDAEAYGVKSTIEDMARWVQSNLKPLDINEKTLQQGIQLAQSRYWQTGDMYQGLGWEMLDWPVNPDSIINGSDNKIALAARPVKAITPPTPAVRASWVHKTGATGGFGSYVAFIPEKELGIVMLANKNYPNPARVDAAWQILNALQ
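AmpC (5.3 nM in the dispensed reagent) in 20 mM phosphate pH 7.0 with 0.01% (detergent screen) or 0.0001% Triton X-100 was preincubated with compounds for 15 min at room temperature. Nitrocefin was then added from an 800 uM solution, and hydrolysis was followed at 480 nm.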
CHX counter: counter-screen hit for Shiga toxin inhibitors, cycloheximide | cell reporter, cycloheximide protein synthesis inhibition counterscreen | max response, % | actives 12% (n = 300,000) | AID 2314; in the data active = max response mostly above about 13%, no sharp cut-off; inactive = mostly below about 14%; also: read at 38.3 µM for the half of the compounds with a filed dose
Shiga inhibitor: blocks Shiga toxin action in Vero cells; Vero cells, Shiga toxin protein synthesis inhibition reporter; AID 2315; actives 9.2% (n = 290,000); inhibition, % at 38.7 µM; in the data active = inhibition mostly above about 28%, no sharp cut-off; inactive = mostly below about 43%
AMA1 RON2 block: AMA1-RON2 (P. falciparum) interaction inhibition; Potency, µM (titrated, usually from 58.2 µM), actives largely listed as inhibitors; actives 0.2% (n = 360,000); AlphaScreen AMA1-biotinylated RON2 peptide binding; also: nearly all actives have a fitted effect of over 45% in size
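AMA1 (3D7) with his tag at 25 nM final met compounds first, then biotinylated RON2 peptide at 25 nM; detection used donor plus acceptor beads, 10 µg/mL apiece, read by AlphaScreen after 30 min at room temperature.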
AmpC inh no detg: blocks E. coli AmpC beta-lactamase in detergent-free assay. AmpC nitrocefin hydrolysis, absorbance 480 nm, 0.0001% Triton. actives 0.52% (n = 330,000). P00811. AID 485341. Potency, µM (titrated, usually from 57.1 µM), hits mostly inhibitors; also: nearly all actives have a fitted effect of over 20% in size
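20 mM phosphate pH 7.0 + 0.01% (detergent screen) or 0.0001% Triton X-100; 5.3 nM AmpC reagent; cpd preinc 15 min RT; nitrocefin (800 uM stock) to start; A480 q20 s × 4 min; Activity was normalised to no-enzyme and no-compound control wells.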
Hits are given with their value. Many of the other results were omitted from the sample, so hits are more common in it than they were. Unless noted, calls follow the shape of the dose curve; as a rule, active = well fitted curve in the direction sought with a large enough effect; inconclusive = small, poorly fitted or top-dose-only effect, or another doubt; inactive = no such curve, though single readings can be large; an effect the other way counts as inactive or inconclusive.

Results for C/C(=N\NC(=O)c1ccc(CSc2nncn2C)cc1)c1ccc(Cl)cc1 ?
SARS PLP yeast: inactive; AmpC inh detg: inactive; CHX counter: inactive; Shiga inhibitor: inactive; AMA1 RON2 block: inactive; AmpC inh no detg: inactive

How did Cc1ccc2c(CC(=O)NCc3ccco3)coc2c1C do in these assays?
SARS PLP yeast: inactive; AmpC inh detg: inactive; CHX counter: 22.9; Shiga inhibitor: 33.2; AMA1 RON2 block: inactive; AmpC inh no detg: inactive

How did O=C(NCc1ccccc1Cl)C(=O)c1c[nH]c2ccccc12 do in these assays?
SARS PLP yeast: inactive; AmpC inh detg: inactive; CHX counter: 29; Shiga inhibitor: 71; AMA1 RON2 block: inactive; AmpC inh no detg: inactive

How did CSc1nc2ccc(NC(=O)c3cccs3)cc2s1 do in these assays?
SARS PLP yeast: inactive; AMA1 RON2 block: inactive; AmpC inh no detg: inactive

How did Cc1ccc(S(=O)(=O)N2CCN(C(=O)c3ccccc3)C2)cc1[N+](=O)[O-] do in these assays?
SARS PLP yeast: inactive; AmpC inh detg: inactive; CHX counter: inactive; Shiga inhibitor: inactive; AMA1 RON2 block: inactive; AmpC inh no detg: inactive

Results for CN(C)c1ccc(N=Cc2nc(-c3ccccc3)oc2OC(=O)c2cccc(Cl)c2)cc1 ?
SARS PLP yeast: inactive; AmpC inh detg: inconclusive; CHX counter: 68; Shiga inhibitor: 71; AMA1 RON2 block: inactive; AmpC inh no detg: inactive

Results for CCOC(=O)C(NC(=O)CC(C)C)(Nc1sc(C)c(CC)c1C#N)C(F)(F)F (centres undefined) ?
SARS PLP yeast: inactive; AmpC inh detg: inactive; CHX counter: inactive; Shiga inhibitor: inactive; AMA1 RON2 block: inactive; AmpC inh no detg: inactive

How did CCOC(=O)c1csc(NC(=O)CCSc2ccccc2)n1 do in these assays?
SARS PLP yeast: inactive; AmpC inh detg: inactive; CHX counter: inactive; Shiga inhibitor: inactive; AMA1 RON2 block: inactive; AmpC inh no detg: inactive

How did COc1ccc(/C=N/Nc2ccccc2C(=O)O)cc1Cn1cc([N+](=O)[O-])cn1 do in these assays?
SARS PLP yeast: inactive; AmpC inh detg: inactive; CHX counter: 46; Shiga inhibitor: 56; AMA1 RON2 block: inactive; AmpC inh no detg: inactive

How did CC1CCCN(c2nc(NCc3ccco3)nc(N)c2[N+](=O)[O-])C1 (centres undefined) do in these assays?
SARS PLP yeast: inactive; AmpC inh detg: inconclusive; CHX counter: inactive; Shiga inhibitor: inactive; AMA1 RON2 block: inactive; AmpC inh no detg: inactive

What do the screens show for `CCCCn1c(O)c(/C(C)=N/NC(=O)Nc2ccccc2)c(=O)[nH]c1=O`?
SARS PLP yeast: inactive; AmpC inh detg: inactive; CHX counter: 31; Shiga inhibitor: 39; AMA1 RON2 block: inactive; AmpC inh no detg: inactive

What do the screens show for `O=C(CSc1nnc(NC(=O)c2ccccc2)s1)NCc1ccco1`?
SARS PLP yeast: inactive; AmpC inh detg: inactive; CHX counter: 40; Shiga inhibitor: 41; AMA1 RON2 block: inactive; AmpC inh no detg: inactive

Results for COc1ccc(C(=O)N2CCN(c3ccccc3)CC2)cc1S(=O)(=O)NC1CC1 ?
SARS PLP yeast: inactive; AmpC inh detg: inconclusive; AMA1 RON2 block: inactive; AmpC inh no detg: inactive

How did c1ccc2c(c1)ncc1cccn12 do in these assays?
SARS PLP yeast: inactive; AmpC inh detg: inactive; CHX counter: inactive; Shiga inhibitor: inactive; AMA1 RON2 block: inactive; AmpC inh no detg: inactive

Results for COc1nnnc2c1sc1nc(N3CCOCC3)c3c(c12)CC(C)(C)OC3 ?
SARS PLP yeast: inactive; AmpC inh detg: inactive; CHX counter: inactive; Shiga inhibitor: inactive; AmpC inh no detg: inactive

How did CN(C)c1ccc(NC(=O)c2ccc3c(c2)nnn3C)cc1 do in these assays?
SARS PLP yeast: inactive; AmpC inh detg: inactive; CHX counter: 18; Shiga inhibitor: 46; AMA1 RON2 block: inactive; AmpC inh no detg: inactive

Results for Cc1[nH]c2ccccc2c1N=Nc1c(C)n(C)n(-c2ccccc2)c1=O ?
SARS PLP yeast: inactive; AmpC inh detg: inconclusive; CHX counter: inactive; Shiga inhibitor: inactive; AMA1 RON2 block: inactive; AmpC inh no detg: inactive

How did CCOC(=O)Nc1ccc(NC(=O)c2ccccc2F)cc1 do in these assays?
SARS PLP yeast: inactive; AmpC inh detg: inactive; CHX counter: 18; Shiga inhibitor: 85; AMA1 RON2 block: inactive; AmpC inh no detg: inactive

Results for Brc1ccc(Nc2nc(-c3cccnc3)cs2)cc1 ?
SARS PLP yeast: inactive; AmpC inh detg: inactive; CHX counter: 53.9; Shiga inhibitor: 121.1; AMA1 RON2 block: inactive; AmpC inh no detg: inconclusive

What do the screens show for `Cc1c(Oc2ccc(C(F)(F)F)cc2[N+](=O)[O-])ccc2c3c(c(=O)oc12)CCC3`?
SARS PLP yeast: inconclusive; AmpC inh detg: inactive; CHX counter: inactive; Shiga inhibitor: inactive; AMA1 RON2 block: inactive; AmpC inh no detg: inactive

How did C=CCNc1nc2c3ccccc3n(C(C)=O)c2s1 do in these assays?
SARS PLP yeast: inactive; AmpC inh detg: inactive; CHX counter: inactive; Shiga inhibitor: 128.9; AMA1 RON2 block: inactive; AmpC inh no detg: inactive

How did Cc1ccc(C)c(C(=O)CN2Cc3ccccc3C2=O)c1 do in these assays?
SARS PLP yeast: inactive; AmpC inh detg: inactive; CHX counter: 22; Shiga inhibitor: 65; AMA1 RON2 block: inactive; AmpC inh no detg: inactive

Results for O=C(COc1cc(Cl)c(Cl)cc1Cl)NC(=O)Nc1ccc2c(c1)OCCO2 ?
SARS PLP yeast: inactive; AmpC inh detg: inactive; CHX counter: 76; Shiga inhibitor: 145; AMA1 RON2 block: inactive; AmpC inh no detg: inactive

How did O=C(COC(=O)c1cncc(Br)c1)NCc1ccc(F)cc1 do in these assays?
SARS PLP yeast: inactive; AmpC inh detg: inactive; CHX counter: inactive; Shiga inhibitor: inactive; AMA1 RON2 block: inactive; AmpC inh no detg: inactive

Results for COc1ccc(Cc2nnc(N=Nc3c(O)[nH]c4ccc(Br)cc34)[nH]c2=O)cc1 ?
SARS PLP yeast: inactive; AmpC inh detg: inactive; CHX counter: inactive; Shiga inhibitor: inactive; AMA1 RON2 block: inactive; AmpC inh no detg: inactive

Results for O=C(CCC1CCCN(C(=O)c2cccnc2)C1)NCc1ccccc1F (centres undefined) ?
SARS PLP yeast: inactive; AmpC inh detg: inconclusive; CHX counter: 17; Shiga inhibitor: inactive; AMA1 RON2 block: inactive; AmpC inh no detg: inactive

Results for O=c1oc2ccc(Cl)cc2nc1/C=C(\O)c1ccco1 ?
SARS PLP yeast: inactive; AmpC inh detg: inactive; CHX counter: 25.4; Shiga inhibitor: 41.5; AMA1 RON2 block: inactive; AmpC inh no detg: inactive

What do the screens show for `Cc1nc2ccccn2c1C(=O)N/N=C/c1ccc(F)cc1`?
SARS PLP yeast: inactive; AmpC inh detg: inactive; CHX counter: inactive; Shiga inhibitor: inactive; AMA1 RON2 block: inactive; AmpC inh no detg: inactive

What do the screens show for `COc1ccc(NC(=O)CSc2nccn2-c2ccccc2)cc1`?
SARS PLP yeast: inactive; AmpC inh detg: inactive; CHX counter: 22; Shiga inhibitor: inactive; AMA1 RON2 block: inactive; AmpC inh no detg: inactive

Results for O=C(NCc1ccco1)c1cc(-c2ccccc2)nc2ccccc12 ?
SARS PLP yeast: inactive; AmpC inh detg: inactive; CHX counter: 24; Shiga inhibitor: inactive; AMA1 RON2 block: inactive; AmpC inh no detg: inactive

Results for CCN(C(=O)CSc1nnc(C)n1-c1cccc(C)c1)C1CCS(=O)(=O)C1 (centres undefined) ?
SARS PLP yeast: inactive; AmpC inh detg: inactive; AMA1 RON2 block: inactive; AmpC inh no detg: inactive
